{"source": "PubChem BioAssay AID1159580", "about": "(chemical genetic matrix, 2015)", "experiment": "chemical genetic growth profiling, strain panel (AID 1159580);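 further: tested at 20 µM; growth read once vehicle control cultures reached saturation at 30 °C; 1 = growth at the plate median or of vehicle wells; lower values mean less growth of the strain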", "conditions": "S. cerevisiae deletion strains, growth OD", "note": "Where “and” joins values, the source holds several entries; their conditions need not be identical. Identical values can stand only once. In all, about 5,500 compounds went through this assay and about 2,000 (36%) were called active. Roughly 18% stayed inconclusive and do not appear here. The list shows a part of the results. Unmarked numbers belong to inactive results. No stated cut-off is given here; in the data, active means normalized growth mostly below about 0.91 (no sharp cut-off); inconclusive means no clear call, values can overlap the other calls; inactive means mostly above about 0.92."}
{"smiles": "CCc1nc(N)nc(N)c1-c1ccc(Cl)cc1", "values": [{"measurement": "normalized growth", "setting": "locus YAL013W, strain DEP1, hits give low values", "result": 1.02}, {"measurement": "normalized growth", "setting": "locus YAL021C, strain ccr4, hits give low values", "result": 0.951}, {"measurement": "normalized growth", "setting": "locus YAL026C, strain drs2, hits give low values", "result": 0.967}, {"measurement": "normalized growth", "setting": "locus YAL030W, strain snc1, hits give low values", "result": 0.977}, {"measurement": "normalized growth", "setting": "locus YBL061C, strain skt5, hits give low values", "result": 0.97}, {"measurement": "normalized growth", "setting": "locus YBR009C, strain hhf1, hits give low values", "result": 0.997}, {"measurement": "normalized growth", "setting": "locus YBR021W, strain FUR4, hits give low values", "result": 1.02}, {"measurement": "normalized growth", "setting": "locus YBR023C, strain chs3, hits give low values", "result": 0.999}, {"measurement": "normalized growth", "setting": "locus YBR171W, strain sec66, hits give low values", "result": 0.969}, {"measurement": "normalized growth", "setting": "locus YBR229C, strain ROT2, hits give low values", "result": 1.01}, {"measurement": "normalized growth", "setting": "locus YBR231C, strain swc5, hits give low values", "result": 0.971}, {"measurement": "normalized growth", "setting": "locus YBR279W, strain paf1, hits give low values", "result": 0.994}, {"measurement": "normalized growth", "setting": "locus YCL011C, strain gbp2, hits give low values", "result": 0.978}, {"measurement": "normalized growth", "setting": "locus YCL016C, strain dcc1, hits give low values", "result": 0.997}, {"measurement": "normalized growth", "setting": "locus YCL029C, strain bik1, hits give low values", "result": 0.988}, {"measurement": "normalized growth", "setting": "locus YCL061C, strain MRC1, hits give low values", "result": 0.958}, {"measurement": "normalized growth", "setting": "locus YCL069W, strain vba3, hits give low values", "result": 0.986}, {"measurement": "normalized growth", "setting": "locus YCR088W, strain abp1, hits give low values", "result": 0.977}, {"measurement": "normalized growth", "setting": "locus YDL005C, strain med2, hits give low values", "result": 0.972}, {"measurement": "normalized growth", "setting": "locus YDL035C, strain GPR1, hits give low values", "result": 0.995}, {"measurement": "normalized growth", "setting": "locus YDL040C, strain nat1, hits give low values", "result": 0.973}, {"measurement": "normalized growth", "setting": "locus YDL074C, strain BRE1, hits give low values", "result": 0.987}, {"measurement": "normalized growth", "setting": "locus YDL101C, strain DUN1, hits give low values", "result": 1}, {"measurement": "normalized growth", "setting": "locus YDL134C, strain PPH21, hits give low values", "result": 1.01}, {"measurement": "normalized growth", "setting": "locus YDL185W, strain tfp1, hits give low values", "result": 1}, {"measurement": "normalized growth", "setting": "locus YDL192W, strain arf1, hits give low values", "result": 1}, {"measurement": "normalized growth", "setting": "locus YDR001C, strain nth1, hits give low values", "result": 0.969}, {"measurement": "normalized growth", "setting": "locus YDR069C, strain doa4, hits give low values", "result": "0.898 (active)"}, {"measurement": "normalized growth", "setting": "locus YDR101C, strain arx1, hits give low values", "result": 0.987}, {"measurement": "normalized growth", "setting": "locus YDR137W, strain rgp1, hits give low values", "result": 1.02}, {"measurement": "normalized growth", "setting": "locus YDR150W, strain NUM1, hits give low values", "result": 1.01}, {"measurement": "normalized growth", "setting": "locus YDR159W, strain sac3, hits give low values", "result": 0.955}, {"measurement": "normalized growth", "setting": "locus YDR162C, strain NBP2, hits give low values", "result": 1.01}, {"measurement": "normalized growth", "setting": "locus YDR195W, strain ref2", "result": 0.979}, {"measurement": "normalized growth", "setting": "locus YDR297W, strain sur2, hits give low values", "result": 0.987}, {"measurement": "normalized growth", "setting": "locus YDR318W, strain mcm21, hits give low values", "result": 0.976}, {"measurement": "normalized growth", "setting": "locus YDR334W, strain swr1, hits give low values", "result": 0.936}, {"measurement": "normalized growth", "setting": "locus YDR335W, strain msn5, hits give low values", "result": 0.973}, {"measurement": "normalized growth", "setting": "locus YDR388W, hits give low values", "result": 0.974}, {"measurement": "normalized growth", "setting": "locus YDR392W, strain spt3, hits give low values", "result": 1.02}, {"measurement": "normalized growth", "setting": "locus YDR502C, strain sam2, hits give low values", "result": 0.996}, {"measurement": "normalized growth", "setting": "locus YEL003W, strain gim4, hits give low values", "result": 0.97}, {"measurement": "normalized growth", "setting": "locus YEL037C, strain rad23, hits give low values", "result": 0.969}, {"measurement": "normalized growth", "setting": "locus YEL061C, strain CIN8 (second series), hits give low values", "result": 0.966}, {"measurement": "normalized growth", "setting": "locus YEL061C, strain CIN8, hits give low values", "result": 1.01}, {"measurement": "normalized growth", "setting": "locus YER015W, strain faa2, hits give low values", "result": 0.985}, {"measurement": "normalized growth", "setting": "locus YER016W, strain bim1, hits give low values", "result": 1.01}, {"measurement": "normalized growth", "setting": "locus YER110C, hits give low values", "result": 0.999}, {"measurement": "normalized growth", "setting": "locus YER111C, strain swi4, hits give low values", "result": 0.983}, {"measurement": "normalized growth", "setting": "locus YER155C, strain BEM2 (second series), hits give low values", "result": 0.933}, {"measurement": "normalized growth", "setting": "locus YER155C, strain BEM2, hits give low values", "result": 1.01}, {"measurement": "normalized growth", "setting": "locus YER167W, strain BCK2, hits give low values", "result": 1.01}, {"measurement": "normalized growth", "setting": "locus YFR010W, strain ubp6, hits give low values", "result": 0.931}, {"measurement": "normalized growth", "setting": "locus YGL078C, strain dbp3, hits give low values", "result": 1}, {"measurement": "normalized growth", "setting": "locus YGL086W, strain mad1, hits give low values", "result": 0.994}, {"measurement": "normalized growth", "setting": "locus YGL167C, strain pmr1, hits give low values", "result": 0.981}, {"measurement": "normalized growth", "setting": "locus YGL173C, strain kem1, hits give low values", "result": 0.982}, {"measurement": "normalized growth", "setting": "locus YGL227W, strain vid30, hits give low values", "result": 0.959}, {"measurement": "normalized growth", "setting": "locus YGL240W, strain doc1, hits give low values", "result": 0.97}, {"measurement": "normalized growth", "setting": "locus YGL248W, strain PDE1, hits give low values", "result": 1.01}, {"measurement": "normalized growth", "setting": "locus YGL253W, strain hxk2, hits give low values", "result": 0.97}, {"measurement": "normalized growth", "setting": "locus YGR078C, strain PAC10, hits give low values", "result": 1}, {"measurement": "normalized growth", "setting": "locus YGR135W, strain pre9, hits give low values", "result": 0.979}, {"measurement": "normalized growth", "setting": "locus YGR229C, strain SMI1, hits give low values", "result": 1.01}, {"measurement": "normalized growth", "setting": "locus YGR252W, strain gcn5, hits give low values", "result": 0.981}, {"measurement": "normalized growth", "setting": "locus YHR013C, strain ard1, hits give low values", "result": 0.886}, {"measurement": "normalized growth", "setting": "locus YHR027C, strain rpn1, hits give low values", "result": 0.976}, {"measurement": "normalized growth", "setting": "locus YHR030C, strain SLT2, hits give low values", "result": "1.01 and 1.05"}, {"measurement": "normalized growth", "setting": "locus YHR079C, strain IRE1 (second series), hits give low values", "result": 0.987}, {"measurement": "normalized growth", "setting": "locus YHR079C, strain IRE1, hits give low values", "result": 1.07}, {"measurement": "normalized growth", "setting": "locus YHR094C, strain hxt1, hits give low values", "result": 1}, {"measurement": "normalized growth", "setting": "locus YHR129C, strain ARP1, hits give low values", "result": 1.01}, {"measurement": "normalized growth", "setting": "locus YHR142W, strain chs7, hits give low values", "result": 0.95}, {"measurement": "normalized growth", "setting": "locus YHR200W, strain rpn10, hits give low values", "result": 1}, {"measurement": "normalized growth", "setting": "locus YIL066C, strain RNR3, hits give low values", "result": 1.01}, {"measurement": "normalized growth", "setting": "locus YIL073C, strain SPO22, hits give low values", "result": 1.31}, {"measurement": "normalized growth", "setting": "locus YIL125W, strain kgd1, hits give low values", "result": 1.01}, {"measurement": "normalized growth", "setting": "locus YIR030C, strain dcg1, hits give low values", "result": 1}, {"measurement": "normalized growth", "setting": "locus YJL092W, strain hpr5, hits give low values", "result": 0.956}, {"measurement": "normalized growth", "setting": "locus YJL095W, strain BCK1 (second series), hits give low values", "result": 0.979}, {"measurement": "normalized growth", "setting": "locus YJL095W, strain BCK1, hits give low values", "result": "0.982 and 1.04"}, {"measurement": "normalized growth", "setting": "locus YJL115W, strain asf1, hits give low values", "result": 0.961}, {"measurement": "normalized growth", "setting": "locus YJL129C, strain trk1, hits give low values", "result": 0.927}, {"measurement": "normalized growth", "setting": "locus YJL134W, strain LCB3, hits give low values", "result": 1.01}, {"measurement": "normalized growth", "setting": "locus YJL154C, strain vps35, hits give low values", "result": 0.954}, {"measurement": "normalized growth", "setting": "locus YJL164C, strain tpk1, hits give low values", "result": 1}, {"measurement": "normalized growth", "setting": "locus YJL166W, strain qcr8, hits give low values", "result": 0.944}, {"measurement": "normalized growth", "setting": "locus YJL168C, strain set2, hits give low values", "result": 1}, {"measurement": "normalized growth", "setting": "locus YJL187C, strain SWE1 (second series), hits give low values", "result": 0.982}, {"measurement": "normalized growth", "setting": "locus YJR043C, strain POL32, hits give low values", "result": 0.992}, {"measurement": "normalized growth", "setting": "locus YJR066W, strain TOR1, hits give low values", "result": 0.994}]}
